Laboratory results from PubChem BioAssay (NCATS).
Results filed as inconclusive are left out. Active and inactive are the calls of the source. Unless noted, calls follow the shape of the dose curve; as a rule, active = well fitted curve in the direction sought with a large enough effect; inconclusive = small, poorly fitted or top-dose-only effect, or another doubt; inactive = no such curve, though single readings can be large; an effect the other way counts as inactive or inconclusive.

Assays:
[1] = Cytometric Cell-Based qHTS for Inhibitors of the mTORC1 Signaling Pathway in MEF (Tsc2-/-, p53-/-) Cells (AID 2660); conditions: mTORC1 pathway cytometry; series mostly up to 38.3 µM;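 also: percent of cells above a phospho-rpS6 to PI ratio cutoff in each well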
From the text: NIH Molecular Libraries Probe Production Centers Network [MLPCN]
NIH Chemical Genomics Center [NCGC]
Assay Submitter (PI): Blenis, John; Hoffman, Greg; Harvard University
NCGC Assay Overview: The mammalian target of rapamycin (mTOR) is an intracellular serine/threonine kinase Aberrant regulation of mTOR signaling plays a causative role in a number of human diseases, including cancer, benign tumors such as lymphangioleiomyomatosis (LAM) and Tuberous Sclerosis Complex (TSC), and metabolic diseases such as diabetes and obesity. This project aims to identify inhibitors of ribosomal protein S6 (rpS6) phosphorylation. The phosphorylation of rpS6 is a key event downstream of mTOR activation. The assay uses a phospho-specific antibody of phospho-rpS6 to detect inhibitors of mTOR activation. Mutations in the Tsc1 and Tsc2 genes are the underlying genetic lesions responsible for TSC, causing constitutive activation of the mTORC1 pathway and leading to profound effects on cell metabolism. […]
For quantitative high throughput analysis of mTORC1 signaling, we developed a cell-based assay for immuno-fluorescence based detection of rpS6 phosphorylation on the Acumen Explorer that will be used a platform for the primary small molecule screen. […] The fluorescence emission from the Alexa-488 conjugated rpS6 phospho-235/236 antibody staining is selected using a […] band pass filter. Fluorescence emission from the PI stain is selected using a 575-640 nm band pass filter. The normalized phospho-S6 staining is calculated as the ratio of the integrated Alexa 488 intensity divided by the integrated PI intensity for the single concentration rapamycin control (7.5 nM) and DMSO columns. […]

[2] = High Content Imaging Cell-Based qHTS for Inhibitors of the mTORC1 Signaling Pathway in MEF (Tsc2-/-, p53-/-) Cells (AID 2666); conditions: at 38.3 µM (top of the series);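 also: percent of cells scored positive for phospho-rpS6 Ser235/236 immunostaining by imaging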
Outline: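 Read-out: % positive cells per well, with thresholds from highest- and lowest-signal wells, based on phospho-rpS6 (Ser235/236) intensity normalized to Hoechst nuclear stain. Cells: Tsc2-/-, p53-/- MEFs carrying empty vector; compound 24 hrs, 37 degree Celsius.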

[3] = High Content Imaging Cell-Based qHTS for Inhibitors of the mTORC1 Signaling Pathway in MEF Cells (AID 2667); conditions: series mostly up to 38.3 µM;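 also: Tsc2-/- p53-/- MEFs stably re-expressing wild-type Tsc2 exposed 24 h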
Outline: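 MEF (Tsc2-/-, p53-/-, WT Tsc2 re-expressed); cpd 24 h, 37 °C; PFA fix; Alexa-488 anti-p-rpS6 Ser235/236, PI, Hoechst; IN Cell imaging; Hoechst/Alexa-488 intensity ratio; % active cells, thresholds set from rapamycin and DMSO wells.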

[4] = Cytometry Cell-Based qHTS for Inhibitors of the mTORC1 Signaling Pathway in MEF cells (AID 2668); conditions: mTORC1 pathway readout; series mostly up to 38.3 µM;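 also: Tsc2-/- p53-/- mouse embryonic fibroblasts stably re-expressing wild-type Tsc2; percent cells positive for phospho-rpS6 Ser235/236 relative to propidium iodide stain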
Outline: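 Pathway inhibition in WT Tsc2-rescued Tsc2-/-, p53-/- MEFs is measured as the Alexa-488 phospho-rpS6 to propidium iodide intensity ratio after 24 hrs of compound at 37 degree Celsius. PI-stained cell number gives viability.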

[5] = biological target: Ubiquitin carboxyl-terminal hydrolase 2 (Homo sapiens) (UniProt O75604); assay: qHTS Validation Assay for Inhibitors of Ubiquitin-specific Protease USP2a Using CHOP2 as the Reporter (AID 463106); conditions: USP2a cleavage of CHOP2 reporter, enzymatic; series mostly up to 38.3 µM
Sequence of Ubiquitin carboxyl-terminal hydrolase 2 (Homo sapiens) (O75604 whole entry, looked up): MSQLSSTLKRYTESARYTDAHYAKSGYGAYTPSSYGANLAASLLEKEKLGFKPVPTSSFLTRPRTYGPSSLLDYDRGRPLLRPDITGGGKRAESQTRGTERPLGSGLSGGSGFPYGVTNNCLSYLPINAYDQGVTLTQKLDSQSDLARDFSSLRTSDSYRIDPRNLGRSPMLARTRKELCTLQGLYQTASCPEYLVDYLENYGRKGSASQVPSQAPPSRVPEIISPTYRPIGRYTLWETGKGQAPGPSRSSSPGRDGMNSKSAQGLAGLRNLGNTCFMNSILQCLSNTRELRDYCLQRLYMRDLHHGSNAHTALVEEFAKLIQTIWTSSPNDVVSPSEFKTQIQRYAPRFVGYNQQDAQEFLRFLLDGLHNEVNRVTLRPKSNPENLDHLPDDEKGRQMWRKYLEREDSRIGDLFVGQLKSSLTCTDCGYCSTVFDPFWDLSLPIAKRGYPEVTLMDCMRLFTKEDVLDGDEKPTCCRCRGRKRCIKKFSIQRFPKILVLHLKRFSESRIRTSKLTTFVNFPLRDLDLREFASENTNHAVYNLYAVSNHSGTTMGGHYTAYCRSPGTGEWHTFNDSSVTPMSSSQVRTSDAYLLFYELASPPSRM
Outline: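 USP2 core (10nM final) was preincubated with compound for 30min at RT in 20mM Tris-HCl pH 8.0, 2mM CaCl2, 2mM beta-mercaptoethanol, 0.05% CHAPS. Ub-CHOP2 and reporter substrate (25nM each) were added, and fluorescence (Ex 485/Em 531nm) was read after 60min.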

[6] = biological target: DNA polymerase III PolC-type (Bacillus subtilis (strain 168)) (UniProt P13267); assay: qHTS Validation Assay for the Inhibitors of DNA Replication in Gram-Positive Bacteria (AID 485295); conditions: Gram-positive bacterial DNA replication assay; series mostly up to 57.1 µM;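 also: reconstituted holoenzyme with PolC plus beta clamp SSB and primase; PicoGreen fluorescence of double-stranded DNA made on primed circular M13 template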
Sequence of DNA polymerase III PolC-type (Bacillus subtilis (strain 168)) (P13267 whole entry, looked up): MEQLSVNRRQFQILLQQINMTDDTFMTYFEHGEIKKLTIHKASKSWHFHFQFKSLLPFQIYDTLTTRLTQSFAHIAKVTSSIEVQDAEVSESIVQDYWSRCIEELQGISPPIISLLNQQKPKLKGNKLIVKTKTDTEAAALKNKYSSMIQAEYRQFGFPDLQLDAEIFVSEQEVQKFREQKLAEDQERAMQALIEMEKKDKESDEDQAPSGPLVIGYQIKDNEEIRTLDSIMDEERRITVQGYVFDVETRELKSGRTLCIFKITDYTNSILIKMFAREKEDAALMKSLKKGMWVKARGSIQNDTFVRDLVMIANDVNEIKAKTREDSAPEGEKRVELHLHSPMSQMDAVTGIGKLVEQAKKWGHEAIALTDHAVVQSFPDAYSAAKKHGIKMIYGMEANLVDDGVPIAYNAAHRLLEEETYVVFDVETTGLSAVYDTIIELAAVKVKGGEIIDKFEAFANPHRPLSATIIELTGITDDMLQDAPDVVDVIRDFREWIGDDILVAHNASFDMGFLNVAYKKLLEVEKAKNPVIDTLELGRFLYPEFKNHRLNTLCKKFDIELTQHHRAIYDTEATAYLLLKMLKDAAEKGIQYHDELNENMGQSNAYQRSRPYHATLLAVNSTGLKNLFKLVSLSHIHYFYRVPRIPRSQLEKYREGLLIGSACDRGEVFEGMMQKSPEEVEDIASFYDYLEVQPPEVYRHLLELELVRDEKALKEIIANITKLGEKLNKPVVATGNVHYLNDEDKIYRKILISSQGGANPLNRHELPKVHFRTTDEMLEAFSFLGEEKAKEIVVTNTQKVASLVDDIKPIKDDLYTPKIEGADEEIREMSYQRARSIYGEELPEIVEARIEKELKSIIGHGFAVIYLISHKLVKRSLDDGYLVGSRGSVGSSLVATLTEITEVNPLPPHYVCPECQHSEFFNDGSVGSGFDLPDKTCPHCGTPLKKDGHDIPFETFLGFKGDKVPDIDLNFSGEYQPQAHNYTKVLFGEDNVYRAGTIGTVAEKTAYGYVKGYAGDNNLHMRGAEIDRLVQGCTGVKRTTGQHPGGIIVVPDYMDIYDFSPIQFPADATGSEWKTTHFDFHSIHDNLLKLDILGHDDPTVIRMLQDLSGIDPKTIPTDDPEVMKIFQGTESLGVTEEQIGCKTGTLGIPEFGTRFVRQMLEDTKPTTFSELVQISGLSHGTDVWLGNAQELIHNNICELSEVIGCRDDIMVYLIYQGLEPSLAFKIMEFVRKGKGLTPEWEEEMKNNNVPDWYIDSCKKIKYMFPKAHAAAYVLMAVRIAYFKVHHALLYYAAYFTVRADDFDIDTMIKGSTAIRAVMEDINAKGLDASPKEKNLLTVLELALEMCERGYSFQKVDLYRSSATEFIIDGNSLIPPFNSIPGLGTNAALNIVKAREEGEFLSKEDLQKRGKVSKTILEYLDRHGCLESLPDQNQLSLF
Outline: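 Primed replication of single-stranded M13Gori by a four-protein B. subtilis holoenzyme is measured at room temperature. Double-stranded product is quantified by PicoGreen fluorescence after an EDTA stop; inhibition is scaled between DMSO and EDTA controls.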

[7] = biological target: Tumor susceptibility gene 101 protein (Homo sapiens) (UniProt Q99816); assay: qHTS Validation Assay for Iinhibitors of HIV-1 Budding by Blocking the Interaction of PTAP/TSG101 (AID 485342; calls by dose curve); conditions: TSG101-PTAP binding, fluorescence polarization, 4-point titration; series mostly up to 115 µM
Sequence of Tumor susceptibility gene 101 protein (Homo sapiens) (Q99816 whole entry, looked up, the tested form may be a part): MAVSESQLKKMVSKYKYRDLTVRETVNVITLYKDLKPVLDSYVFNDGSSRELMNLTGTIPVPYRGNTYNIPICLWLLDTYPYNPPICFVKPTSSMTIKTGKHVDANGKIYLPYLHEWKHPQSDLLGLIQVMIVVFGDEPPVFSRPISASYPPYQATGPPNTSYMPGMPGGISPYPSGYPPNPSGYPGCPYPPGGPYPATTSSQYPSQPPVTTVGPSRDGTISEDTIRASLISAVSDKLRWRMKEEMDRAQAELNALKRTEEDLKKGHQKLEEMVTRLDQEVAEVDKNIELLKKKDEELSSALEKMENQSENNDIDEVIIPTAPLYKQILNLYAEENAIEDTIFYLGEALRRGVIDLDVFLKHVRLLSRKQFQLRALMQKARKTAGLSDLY
Outline: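 Fluorescence anisotropy measured PTAP-Tsg101 interaction. Final concentrations were 10 uM protein domain and 50 nM labeled peptide, equilibrated 20 min at room temperature.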

[8] = qHTS Validation Assay to Find Inhibitors of Chronic Active B-Cell Receptor Signaling (AID 485345; active = well fitted curve in the direction sought with a large enough effect in the main read-out, with a control signal flat, not every such curve was filed as active); conditions: ABC-DLBCL cells, chronic BCR signaling reporter, CBG luciferase; series mostly up to 46.1 µM
Outline: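 TMD8 ABC-DLBCL cells with dox-inducible green luciferase–IκBα fusion and red native luciferase; compounds 46 uM–3 nM, 4 h at 37C with doxycycline in 0.5% FBS IMDM. Green/red ratio normalized to basal and 10 uM MG-132.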

[9] = biological target: Beta-2 adrenergic receptor (Homo sapiens) (UniProt P07550); assay: qHTS validation assay of beta-arrestin-biased ligands of beta2-adrenergic receptor (AID 485366); conditions: cell-based beta-arrestin recruitment to ADRB2, qHTS; series mostly up to 46.1 µM
Sequence of Beta-2 adrenergic receptor (Homo sapiens) (P07550 whole entry, looked up): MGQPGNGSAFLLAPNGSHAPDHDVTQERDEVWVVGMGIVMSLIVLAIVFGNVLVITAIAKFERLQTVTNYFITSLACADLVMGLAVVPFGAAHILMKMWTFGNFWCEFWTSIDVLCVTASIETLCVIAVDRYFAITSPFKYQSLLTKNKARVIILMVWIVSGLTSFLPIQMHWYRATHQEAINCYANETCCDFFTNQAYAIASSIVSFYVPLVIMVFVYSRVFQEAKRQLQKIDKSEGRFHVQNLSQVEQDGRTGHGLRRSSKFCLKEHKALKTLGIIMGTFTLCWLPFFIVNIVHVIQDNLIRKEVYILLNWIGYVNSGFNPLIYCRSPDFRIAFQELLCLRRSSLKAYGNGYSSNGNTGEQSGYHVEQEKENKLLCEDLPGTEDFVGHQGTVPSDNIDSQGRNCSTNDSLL
Outline: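 Arrestin-recruitment (Tango) reporter: ligand-bound beta2-AR recruits beta-arrestin, releasing tTA, which upregulates luciferase. Titrations of up to 46 microM incubated 18 hr at 37 degrees C before luminescent readout.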

[10] = Validation screen for small molecules that induce DNA re-replication in MCF 10A normal breast cells (AID 463097); conditions: MCF 10A cells, DNA re-replication phenotype imaging; series mostly up to 46.1 µM; also: nearly all actives have a fitted effect of over 60% in size
Outline: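 DNA re-replication was detected as a rise in nuclei with elevated Hoechst fluorescence after a 48 hr compound exposure of MCF 10A cells at 37 C.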

Measured: outcome

O=c1[nH]c(=O)n([C@H]2C[C@@H](O)[C@@H](CO)O2)cc1C=CBr
not listed: [10]
inactive: all other assays above

CN[C@H](CC(C)C)C(=O)N[C@H]1C(=O)N[C@@H](CC(N)=O)C(=O)N[C@@H]2C(=O)N[C@H]3C(=O)N[C@H](C(=O)N[C@H](C(=O)O)c4cc(O)cc(O)c4-c4cc3ccc4O)[C@H](O)c3ccc(c(Cl)c3)Oc3cc2cc(c3O[C@@H]2O[C@H](CO)[C@@H](O)[C@H](O)[C@@H]2O[C@H]2C[C@](C)(N)[C@H](O)[C@H](C)O2)Oc2ccc(cc2Cl)[C@H]1O
not listed: [10]
inactive: all other assays above

N=c1ccn2c(n1)O[C@H]1[C@@H](O)[C@@H](CO)O[C@H]12
inactive: [10]

COc1ccc2cc([S+]([O-])Cc3ncc(C)c(OC)c3C)nc2c1
not listed: [8] | [10]
inactive: all other assays above
